Reference: PubChem BioAssay (NCI)
Compounds without any hit were thinned out: in the full panel of roughly 83,000, 20% have a hit.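 Each cell line was grown in a 96-well plate and treated with one concentration of compound for 48 hours. Values below 10 were considered active.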 A number with no mark means an inactive call. Activity calls are given as the source filed them.

Key:
Assay in all cases: NCI-60 one-dose screen, 48 h (100 = growth as untreated, 0 = no growth, -100 = all killed)
Settings in all cases: 10 µM unless noted
[1] = test system: SK-MEL-2 melanoma
[2] = test system: EKVX NSCLC
[3] = test system: SN12C renal
[4] = test system: TK-10 renal
[5] = test system: ACHN renal
[6] = test system: CAKI-1 renal
[7] = test system: A498 renal
[8] = test system: MOLT-4 leukemia
[9] = test system: SR leukemia
[10] = test system: RPMI-8226 leukemia
[11] = test system: OVCAR-8 ovarian
[12] = test system: OVCAR-5 ovarian
[13] = test system: OVCAR-4 ovarian
[14] = test system: SK-OV-3 ovarian
[15] = test system: IGROV1 ovarian
[16] = test system: HS 578T breast
[17] = test system: NCI/ADR-RES ovarian
[18] = test system: CCRF-CEM leukemia
[19] = test system: OVCAR-3 ovarian

SMILES	growth [1]	growth [2]	growth [3]	growth [4]	growth [5]	growth [6]	growth [7]	growth [8]	growth [9]	growth [10]	growth [11]	growth [12]	growth [13]	growth [14]	growth [15]	growth [16]	growth [17]	growth [18]	growth [19]
O=C1/C(=C/c2ccc(F)cc2)CN(C(=O)C(Cl)Cl)C/C1=C\c1ccc(F)cc1	-16% (active)	-17.9% (active)	-72.5% (active)	-59.8% (active)	-98.3% (active)	-55.4% (active)	-84.3% (active)	-18.2% (active)	-18.4% (active)	-31.4% (active)	-9.41% (active)	-53.8% (active)	12.7%	23.5%	-50.3% (active)	6.3% (active)	5.22% (active)		
COc1ccc(N2CCN(C(=O)c3sc4nc(C)c(Br)c(C)c4c3N)CC2)cc1	85.1%	79.9%	95.9%	115%	92.6%	82.6%	103%	93%	97.4%	98.5%	97.6%	90.5%	90.6%	90.1%	91.2%	92.8%	101%	97.8%	98.3%
O=C(/C=C/c1cccc(Cl)c1Cl)Nc1ncc(Cc2ccccc2Cl)s1	44.7%	55.7%	56.9%	84.2%	46.4%		39.6%	50.6%	19.1%	35.4%	73.6%	80.1%	70.2%	70.4%	39.3%	38%	31%	21.5%	11.3%
COc1cccc(/C=N/NC(=O)c2ccccc2N2CCCC2)c1O	-7.25% (active)	41.7%	78.8%	74.9%	31.1%	0.778% (active)	67.1%	30.7%	77.4%	-1.83% (active)	54.9%	57.9%	18%	63.6%	-24.3% (active)	87.3%	13.6%		-4.45% (active)
C/C(=N\O)c1ccc(NC(=O)CSc2nnc(-c3cc(-c4ccc(S(C)(=O)=O)cc4)nc4ccccc34)n2-c2ccccc2)cc1	100%	84.7%	89.2%	107%	90.8%	73.8%	53.1%	57.9%	62.4%	48.2%	82.6%	97.3%	98.7%	115%	80.9%	73.4%	96.8%	68.2%	102%
COc1ccc(-c2nc(/C=C3\C(=O)N(C)c4ccccc43)c3ccccn23)cc1	83.7%	113%	82.3%	60.1%	64.5%	94.1%	103%	95.7%	-7.02% (active)	104%	58.6%	85.5%	47.2%	66.8%	69.7%	41.3%	77.6%	71.7%	94.3%
